For orientation: inhibition means the drop in the measured response relative to a control, in per cent.

The structures appear in SMILES notation. Among all 360,000 compounds or so, about 8,200 (2.3%) were called active. No stated cut-off is given here; in the data, active means inhibition above about 27%; inactive means the rest. Many of the other results were omitted from the sample, so actives are more common in it than they were.

Fructose-bisphosphate aldolase (Mycobacterium tuberculosis (strain ATCC 25618 / H37Rv)), sequence (P9WQA3 whole entry, looked up): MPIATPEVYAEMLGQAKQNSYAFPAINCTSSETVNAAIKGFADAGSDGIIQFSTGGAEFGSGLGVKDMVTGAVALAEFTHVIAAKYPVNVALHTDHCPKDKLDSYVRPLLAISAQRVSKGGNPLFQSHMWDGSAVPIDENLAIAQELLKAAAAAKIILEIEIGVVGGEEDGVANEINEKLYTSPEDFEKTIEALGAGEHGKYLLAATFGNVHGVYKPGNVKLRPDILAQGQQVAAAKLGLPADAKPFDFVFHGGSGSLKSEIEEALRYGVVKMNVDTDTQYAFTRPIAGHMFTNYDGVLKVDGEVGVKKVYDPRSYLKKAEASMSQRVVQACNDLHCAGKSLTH

The assay has as its target Fructose-bisphosphate aldolase (Mycobacterium tuberculosis (strain ATCC 25618 / H37Rv)) (UniProt P9WQA3). The assay is described as follows: M. tuberculosis aldolase activity blockers – biochemical, fluorescence, strain H37Rv, primary screen (AID 588726).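 Further: 0% = vehicle and 100% = reference inhibitor.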 The note with it: purified M. tuberculosis FBA, fluorescence read-out, at 1 µM, active compounds read high.
As to `COc1ccc(CCN2C(=O)CC(N3CCC(C(N)=O)CC3)C2=O)cc1OC` (stereo not drawn), the inhibition is -1.48% (inactive).
The same measure for `C/C(=N\NC(=O)c1cc(-c2ccc(O)cc2)nc2ccccc12)c1cccnc1`: 0.88% (inactive); for `CCN1CC=C2C(C#N)=C(N)C(C#N)(C#N)[C@H](c3ccoc3)[C@H]2C1`: 28% (active); for `COc1ccc(-c2c(-c3cc(OC)cc(OC)c3)n(C)c3ccc(-c4ccn[nH]4)cc23)cc1`: 41.1% (active).
On to `Cc1ccc2nc(NCCCNC(=O)c3cnccn3)c(C#N)cc2c1`, for which the inhibition is 22.9% (inactive).
The same measure for `CCc1ccc(Nc2ncc3c(n2)CC(c2ccco2)CC3=O)cc1` (stereo not drawn): 8.11% (inactive).
For the compound `Cc1oc(-c2ccccc2F)nc1CS(=O)(=O)CC(=O)NCCCN(C)C1CCCCC1`, the inhibition is -2.64% (inactive).
The same measure for `CN1OC(COC(=O)c2ccc(Cl)cc2)CC1c1ccccc1` (stereo not drawn): 0.19% (inactive).
For `C=Cc1ccc(C(=O)N2CCCC(CCC(=O)N3CCN(c4ccccn4)CC3)C2)cc1` (stereo not drawn) the value was -0.65% (inactive); for `Cc1cccc(N(C)C(=O)c2cc3c(=O)[nH]c4ccc(C)cc4c3s2)c1`, 2.59% (inactive).
The same measure for `O=C(NCc1ccccc1)c1onc(CSc2ccncc2)c1C(=O)NCc1ccccc1`: 0.92% (inactive).
In the case of `O=C(O)C1CCCCC1C(=O)N1CCN(S(=O)(=O)c2ccc(F)cc2)CC1` (stereo not drawn), the inhibition was -1.39% (inactive).
The same measure for `CCCCn1c(N)c(N(CC(C)C)C(=O)c2cnc(C)cn2)c(=O)[nH]c1=O`: 0.47% (inactive).
The same measure for `N#Cc1ccc(N2Cc3ccccc3/C2=N/C(=O)Nc2ccc(Cl)cc2)cc1`: -0.15% (inactive).
The same measure for `CCCN(C(=O)COC(=O)CNS(=O)(=O)c1ccc(NC(C)=O)cc1)C1CCS(=O)(=O)C1` (stereo not drawn): 1.9% (inactive); for `O=C(O)CCCn1c(=O)c2cccn2c2ccc(F)cc21`: 6.9% (inactive); for `COc1ccc(Nc2oc(-c3ccccc3Cl)nc2C#N)cc1`: 14.5% (inactive).
On to `Cc1nn(Cc2ccccc2)c(C)c1CNC(=O)c1ccc(F)c(S(=O)(=O)N2CCOCC2)c1`, for which the inhibition is 0.09% (inactive).
Take `CCc1c(C)nc2c(OC)cccc2c1Cl`: the inhibition was 6.78% (inactive).
As to `Cc1ccc2nc(-c3ccc(NC(=O)c4cccnc4)cc3)oc2c1`, the inhibition was -7.14% (inactive).
For the compound `CC(C)CN(C(=O)CSc1ncnc2sccc12)C1CCS(=O)(=O)C1` (stereo not drawn), the inhibition is 2.25% (inactive).
The same measure for `Cc1ccc(NS(=O)(=O)c2cccs2)cc1S(=O)(=O)N1CCCCCC1`: -1.86% (inactive); for `C/C(O)=C\c1nc(=O)c2c(C)cc(C)nc2n1-c1ccccc1`: 4.59% (inactive); for `CC12CCC(C(=O)N3CCN(c4ncccn4)CC3)(c3nc4ccccc4nc31)C2(C)C` (stereo not drawn): 30% (active).
For `C[C@H](OC(=O)n1ccnc1)[C@@H]1O[C@@]2(C)CCC[C@@H]1O2` the value was -0.83% (inactive); for `CC(=O)NS(=O)(=O)c1ccc(NC(=O)/C=C/c2ccccc2Cl)cc1`, 6.43% (inactive).
`CCOc1ccc(N(CC(=O)Nc2ccccc2F)S(=O)(=O)c2c(C)[nH]c(=O)[nH]c2=O)cc1`: the inhibition was 0.28% (inactive).
For `COC(=O)[C@H]1C[C@H](OC(=O)NCc2ccccc2)[C@@]2(O)CN(S(=O)(=O)c3ccc(C)cc3)CC2[C@H]1C(=O)OC` (stereo partly drawn), the inhibition was 0.56% (inactive).
The same measure for `O=C(CNC(=O)OCc1ccccc1)Oc1cc2oc(=O)cc(-c3ccccc3)c2cc1Cl`: 36.7% (active); for `COc1ccc(C2C(C#N)=C(N)N(c3ncn[nH]3)C3=C2C(=O)CCC3)cc1` (stereo not drawn): 3.59% (inactive); for `O=C(COC(=O)c1ncc(Cl)c(Cl)c1Cl)NCc1ccccc1`: 3.15% (inactive).
For `CCCCN(CCCC)CC(O)Cn1c2ccccc2c(=O)c2ccccc21` (stereo not drawn) the value was 71.2% (active).
On to `CC(Nc1nc(N2CCOCC2)nc2ccccc12)c1ccccc1` (stereo not drawn), for which the inhibition is 50.4% (active).
For `COc1ccc(C2CC(c3cccs3)=NN2C(=O)COC(=O)c2cc3ccccc3cc2O)cc1OC` (stereo not drawn) the value was -0.95% (inactive); for `CC(C)(C)C(=O)CSc1ccc(S(=O)(=O)N2CCCC2)cn1`, 1.92% (inactive); for `O=C(Nc1cccc(Cl)c1)c1cncn1-c1ccc(F)cc1`, 6.15% (inactive).
The same measure for `CN(CCC1CCOCC1)C(=O)CC1C(=O)NCCN1Cc1cccc(F)c1` (stereo not drawn): 5.7% (inactive).
For `CCN(CC)CCCNC(=S)N(CCO)Cc1cc2cc3c(cc2[nH]c1=O)OCO3` the value was 13.2% (inactive).
Take `O=C(Nc1ccc(F)c([N+](=O)[O-])c1)C1CC(=O)N(Cc2ccccc2)C1` (stereo not drawn): the inhibition is -0.61% (inactive).
The same measure for `Cc1ccccc1CCN(CC(=O)NC1CCCCC1)C(=O)c1csnn1`: -2.02% (inactive); for `O=C(N/N=C/c1cccc([N+](=O)[O-])c1)C1CC(=O)N(c2ccc(Br)cc2)C1` (stereo not drawn): 2.78% (inactive).
For `COc1ccc2[nH]c3c(c2c1)CCN[C@H]3C` the value was 0.12% (inactive).
As to `COc1ccc(S(=O)(=O)N(C)C[C@H]2Oc3c(NC(=O)Nc4ccc5c(c4)OCO5)cccc3C(=O)N([C@H](C)CO)C[C@@H]2C)cc1`, the inhibition was 112% (active).
For `COc1cc2c(-c3ccc4c(c3)OCO4)c(-c3ccsc3)oc(=O)c2cc1OC` the value was 2.51% (inactive).
Turning to `COC(=O)c1noc(C)c1-c1ccnn1C(=O)c1ccc(Cl)cc1`, the inhibition was 29.4% (active).
As for `COc1cc(C(=O)NCc2nnc(SCC(=O)Nc3nc4ccc(C)cc4s3)o2)cc(OC)c1OC`, the inhibition is 1.7% (inactive).
Regarding `Cc1ccc(C2CC(c3cccc(Br)c3)n3nc(N)nc3N2)cc1` (stereo not drawn), the inhibition is 5.98% (inactive).
For `COc1ccc2c(c1)c1nc3n(c(=O)c1n2CC(=O)Nc1ccccc1)CCS3` the value was 8.41% (inactive); for `CC(OC(=O)c1ccccc1NCCO)C(=O)Nc1ccnn1C(C)C` (stereo not drawn), 92% (active); for `Cc1ccc(S(=O)(=O)c2nc(NCCCn3ccnc3)sc2Cl)cc1`, 0.32% (inactive).
`C=CCC(CC=C)(C(N)=O)c1ccccc1`: the inhibition was -1.04% (inactive).
Take `CCCSc1nc2c(c(=O)n(C)c(=O)n2C)n1Cc1ccc(C)cc1`: the inhibition was 1.01% (inactive).
For `COc1ccccc1NC(=O)COC(=O)COc1ccccc1F` the value was -0.62% (inactive).
For `Cc1cc(NC(=O)C(C)SCC(=O)Nc2cccc(S(=O)(=O)N3CCCCCC3)c2)no1` (stereo not drawn), the inhibition was 2.17% (inactive).
`COc1ccc(-c2nc3ccccc3n2CCC(C)C)cc1OC`: the inhibition was 5.55% (inactive).
Consider `Cc1ccc(S(=O)(=O)NCc2nc3ccccc3c(=O)n2N)cc1`, for which the inhibition was 0.87% (inactive).
With `Cc1ccc(C(=O)c2coc3ccc(O)c(CN(C)C)c23)cc1`, the inhibition is -0.7% (inactive).
`CC[C@]12c3[nH]c4cc(CCC(=O)N(C)C)ccc4c3CCN1C(=O)[C@@H](CC(=O)NCC13CC4CC(CC(C4)C1)C3)C[C@@H]2C(=O)N1CCN(C(=O)C2CC2)CC1`: the inhibition was 0.95% (inactive).
As for `O=C(CN1C(=O)NC2(CCCCC2)C1=O)NCCC1=CCCCC1`, the inhibition is 1.11% (inactive).
The same measure for `O=C(NCCCn1ccnc1)C1CCCN(S(=O)(=O)c2cc(Cl)ccc2Cl)C1` (stereo not drawn): -0.78% (inactive); for `Cc1ccc(C(=O)OC(C)CN2CCOCC2)cc1` (stereo not drawn): -3.53% (inactive); for `COC(=O)c1cc(C(=O)NC(C)C2CC3CCC2C3)cc([N+](=O)[O-])c1` (stereo not drawn): 6.2% (inactive).
The same measure for `Cn1c(=O)c2cc(NC(=O)NCCc3cccs3)ccc2n1Cc1cccc(C(F)(F)F)c1`: 141% (active); for `Cc1nc(-c2ccccc2)cn2c1nc1ccccc12`: 119% (active).
Take `CC(=O)c1cc2c(cc1NC(=O)CN1CCCCCC1)OCO2`: the inhibition is 0.04% (inactive).
For `Cc1cc(=O)n2[nH]c(-c3cccc(Cl)c3)cc2n1` the value was 32.4% (active); for `CSc1ccc(CN2CCC2(C)C(=O)NCc2ccccc2Br)cc1` (stereo not drawn), -0.17% (inactive).
Take `COC(=O)c1ccc(NC(=O)CSc2nncn2-c2cccnc2)cc1`: the inhibition is 0.47% (inactive).
The same measure for `CN1C[C@@H](CO)O[C@@H](n2cnc3c(N4CCN(CCO)CC4)ncnc32)C1`: -1.44% (inactive).
Consider `CN1OC[C@@H]2CN(C(=O)C(C)(C)C)[C@H](c3ccc(-n4ccnc4)cc3)C[C@@H]21`, for which the inhibition is 3.11% (inactive).
In the case of `Cc1ccc(NC(=O)C2(N3CCC3=O)CCCCC2)cc1`, the inhibition was -1.03% (inactive).
As to `COC(=O)c1c(-c2ccsc2)oc2ccc(-c3cc(OC)c(OC)c(OC)c3)cc12`, the inhibition is 27.6% (active).
For `Cc1ccc(C)c(C(O)c2ncc(-c3cccc4ccccc34)[nH]2)c1` (stereo not drawn) the value was 23.2% (inactive).
Turning to `Cc1ccc(S(=O)(=O)NCc2ccc(C(=O)NC3CCC(C)CC3)cc2)cc1` (stereo not drawn), the inhibition is -7.12% (inactive).
On to `COc1ccc(CNC(=O)c2c[nH]c3c(OC)cc(OC)cc3c2=O)cc1`, for which the inhibition was 34.8% (active).
`O=C(COC(=O)CC1CC2CCC1C2)NC(=O)NC1CCCC1` (stereo not drawn): the inhibition is -0.01% (inactive).
For `COc1ccc(Cc2cc(-c3ccc(F)cc3)n[nH]c2=O)cc1` the value was -0.22% (inactive); for `Cn1c(C(=O)NCCN2CCc3ccccc3C2)cc2c(=O)[nH]c3ccccc3c21`, 5.1% (inactive); for `Clc1ccc(C=NC23CN4CN(CN(C4)C2)C3)cc1`, 1.62% (inactive).
The same measure for `O=C(Nc1cccc2ccccc12)NC1CC1`: 9.02% (inactive).
The same measure for `CC(C)C(=O)N1CCN(c2nc(-c3ccccc3)c3c(c2C#N)CC(C)(C)OC3)CC1`: 18.4% (inactive); for `CN(C)/C(CN1CCCCC1)=C1\N=C(c2ccccc2)OC1=O`: -2.21% (inactive); for `CCc1nccn1CCC(=O)N1CCCC(N2CCN(c3ccccc3F)CC2)C1` (stereo not drawn): -1.12% (inactive).
`O=C(NC1CCCCC1)c1ccc2c(=O)n(CC3CCCO3)c(=O)[nH]c2c1` (stereo not drawn): the inhibition is -9.09% (inactive).
For the compound `Cc1ccc(C(=O)OCC(=O)NC(=O)Cc2ccccc2)c(O)c1`, the inhibition is -0.03% (inactive).
On to `COc1ccccc1CCNC(=O)C1CCN(C(=O)/C=C/c2ccccc2)CC1`, for which the inhibition is 81.2% (active).
The same measure for `CCOC(=O)c1cnn(Cc2ccccc2Cl)c1N`: -1.37% (inactive).
Regarding `Cc1cc(=O)oc2c1ccc1ccccc12`, the inhibition was 37% (active).
The same measure for `COc1ccc(-c2ccc(CCC(=O)O)n2NC(=O)c2ccc(C(C)(C)C)cc2)cc1`: 3.01% (inactive); for `O=C(NCc1cccs1)c1cc(-c2ccccn2)nc2ccc(Br)cc12`: 1.48% (inactive); for `O=C(Cc1ccccc1)N1N=C(c2ccncc2)CC1(O)C(F)(F)F` (stereo not drawn): -4.28% (inactive).
The same measure for `COc1ccc(NC(=O)CSc2nnc(C3CC3)n2C)cc1S(=O)(=O)N1CCCCC1`: -1.4% (inactive).
For `CC1(C)C(=O)C2(CCCCC2)C(=O)OC1c1cccs1` (stereo not drawn), the inhibition is -0.98% (inactive).
For `Nc1ccccc1C(=O)NC1CCCCNC1=O` (stereo not drawn) the value was 68.5% (active).
The same measure for `Cc1ccc(NC(=O)COC(=O)CN2CCSC2=O)cc1F`: -1.26% (inactive).
Take `C[C@H]1CN([C@@H](C)CO)C(=O)CCCn2nncc2CO[C@@H]1CN(C)S(=O)(=O)c1cccc(C#N)c1`: the inhibition is 1.03% (inactive).
For `Cc1nc(NNC(=O)c2ccccc2)cc(-c2ccccc2)n1`, the inhibition is 1.26% (inactive).
As for `CCc1cccc(C)c1NC(=O)COC(=O)Cc1ccsc1`, the inhibition was 4.93% (inactive).
For `O=C(Cc1cccs1)N(CC1CCCO1)C1(C(=O)NC2CCCCC2)CCCCC1` (stereo not drawn) the value was -1.48% (inactive); for `Cc1coc(C)c1C(=O)CC1(O)C(=O)N(C)c2ccc(Cl)cc21` (stereo not drawn), -1.99% (inactive); for `CCc1cc(=O)oc2cc(C)cc(OCC(=O)N3CCC[C@@H]3C(=O)O)c12`, 106% (active).
The same measure for `CCc1nc(N2CCN(C(C)=O)CC2)c2c3c(sc2n1)CCCC3`: -1.16% (inactive); for `Cc1coc2cc3oc(=O)c(CCC(=O)O)c(C)c3cc12`: 16.5% (inactive).
